RGS4 inhibitor – Inhibitors of Regulator of G Protein Signaling (RGS) 4: qHTS; Regulator of G-protein signaling 4 (Homo sapiens), P49798; Transcreener GDP fluorescence polarization, RGS4-accelerated GTP hydrolysis; Potency, µM (top dose mostly 114 µM), for the others: at the highest dose activity change, negative = inhibition, actives largely listed as inhibitors; 0.039% of 390,000 active; AID 504845, 2011; further: potency means the concentration at half of the fitted maximal effect; nearly all actives have a fitted effect of over 75% in size
Target sequence (P49798 whole entry, looked up): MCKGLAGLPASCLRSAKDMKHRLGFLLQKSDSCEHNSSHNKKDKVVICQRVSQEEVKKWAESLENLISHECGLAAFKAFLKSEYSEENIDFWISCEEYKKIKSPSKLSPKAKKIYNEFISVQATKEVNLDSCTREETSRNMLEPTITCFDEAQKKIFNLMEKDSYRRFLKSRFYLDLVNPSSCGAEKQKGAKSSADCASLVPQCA
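MLSMR compounds (23 nl, pin-transferred) preincubated 10 min at room temperature with a 500nM (2x) first reagent, then RGS4 at 900nM (2x) plus Transcreener GDP mix added; fluorescence polarization (620/688 nm) read before and after 90 min at 30 °C.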
USP2a block – qHTS Assay for Inhibitors of Ubiquitin-specific Protease USP2a Using CHOP2 as the Reporter. Ubiquitin carboxyl-terminal hydrolase 2 (Homo sapiens), O75604. USP2 core, Ub-CHOP2 coupled fluorogenic reporter, 485/531. Potency, µM (top dose mostly 38.3 µM), inactives show at the top dose activity change, negative = inhibition, usual class: inhibitors. 0.01% of 330,000 active;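 further: potency means the concentration at half of the fitted maximal effect; plate controls were DMSO wells for no effect and full inhibition by NEM control for full effect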
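Deubiquitinase activity read as fluorescence (485/531 nm) after Ub-CHOP2 cleavage activates the enterokinase reporter on its substrate; USP2 core 10nM, Ub-CHOP2 and substrate 25nM each, 30min compound preincubation then 60min RT; data normalized to NEM, curves fitted.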
Eya2 inh – qHTS Assay for Inhibitors of the Phosphatase Activity of Eya2; Protein phosphatase EYA2 (Homo sapiens), O00167; recombinant Eya2, OMFP fluorescence dephosphorylation (OMFP is methylfluorescein phosphate); Potency, µM (series often up to 76.9 µM), without a hit: at the top dose activity, negative = inhibition, actives largely listed as inhibitors; 0.006% of 330,000 active; further: potency means the concentration at half of the fitted maximal effect
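Eya2 (0.2 uM) preincubated 10 min at ambient with compound, then OMFP substrate added at 50 uM; 10 min reaction in 50 mM HEPES pH 7.5, 50 mM NaCl, 5 uM MgCl2, 0.05% BSA, 1 mM DTT. Fluorescence read at Ex 485/Em 525 nm.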
PI4K2A block – qHTS for small molecular inhibitors of PI4K2A; AID 1346378, 2018; activity change, negative = inhibition, % at 76.9 µM; Phosphatidylinositol 4-kinase type 2-alpha (Homo sapiens), Q9BTU6; 0.13% of 420,000 active; purified PI4K2A, ADP-Glo luminescence, 1 h; active compounds read low; in the data active means activity change below about -50%; inconclusive means mostly about -30% to -49%;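 further: -100% = wells without enzyme as full effect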
Target sequence (Q9BTU6 whole entry, looked up): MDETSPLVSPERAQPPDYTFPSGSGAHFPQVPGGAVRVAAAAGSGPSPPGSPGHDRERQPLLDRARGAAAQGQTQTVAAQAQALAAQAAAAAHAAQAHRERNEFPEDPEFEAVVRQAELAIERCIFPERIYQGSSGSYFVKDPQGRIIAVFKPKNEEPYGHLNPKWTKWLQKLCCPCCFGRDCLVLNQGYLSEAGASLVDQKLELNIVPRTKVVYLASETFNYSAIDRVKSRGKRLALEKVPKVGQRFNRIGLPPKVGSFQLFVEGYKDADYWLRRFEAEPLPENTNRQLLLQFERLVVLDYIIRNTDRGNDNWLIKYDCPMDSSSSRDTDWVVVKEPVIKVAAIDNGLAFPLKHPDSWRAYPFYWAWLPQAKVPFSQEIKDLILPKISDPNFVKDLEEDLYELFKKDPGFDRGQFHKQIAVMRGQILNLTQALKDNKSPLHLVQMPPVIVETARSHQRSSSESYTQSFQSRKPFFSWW
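PI4K2A activity was measured by ADP-Glo luminescence: enzyme (4 ug/mL stock) and phosphatidylinositol (1.2 mM stock) in Tris pH 7.5/MgCl2/EGTA/Triton X-100 buffer were reacted with ATP (300 microM stock) for one hour at ambient temperature.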
CtBP-E1A inh – qHTS Assay for Inhibitors of the CtBP/E1A Interaction; AlphaScreen GST-E1A/His-CtBP binding, 1536-well; active compounds read low; activity change, % (no concentration beside the values); 0.49% of 340,000 active; AID 651724, 2012; in the data active means activity change below about -65%; inconclusive means mostly about -30% to -63%
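In 5 uL wells, 23 nL compound meets equimolar GST-E1A and His-CtBP (5X stock 125 nM each) for 2 h, 37 °C. Beads (5X, 50 ug/mL) then 1 h, 37 °C, dark.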
Six1-Eya2 blk – qHTS Assay for Inhibitors of the Six1/Eya2 Interaction. Homeobox protein SIX1 (Homo sapiens) + Protein phosphatase EYA2 (Homo sapiens), …. AlphaScreen GST-Six1/His-Eya2 binding, biochemical; active compounds read low. activity change, % (no concentration beside the values). 0.56% of 360,000 active. AID 651725, 2012; in the data active means activity change below about -65%; inconclusive means mostly about -30% to -63%
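GST-Six1 + His-Eya2 (5X stock: 250/500 nM); Tris pH 8.0, 300 mM NaCl, 0.05% BSA, 0.02% Tween 20; GSH donor/Ni acceptor beads; 1 h 37 °C dark; AlphaScreen readout.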
Active calls of the source: *; [ ] = dose if it differs, or a comment. Compounds with a hit are over-represented: about 0.72% of the library has one in this group of screens. Unless noted, the call rests on the fitted dose curve; in most records, active means well fitted curve in the direction sought with a large enough effect; inconclusive means small, poorly fitted or top-dose-only effect, or another doubt; inactive means no such curve, though single readings can be large; an effect the other way counts as inactive or inconclusive. Unless noted, on the % scale 0 is the no-effect control and ±100 the full control effect.

What do the screens show for `CS(=O)(=O)N1CCN(c2ccc(NC(=S)NC(=O)c3cccs3)cc2)CC1`?
RGS4 inhibitor: 23%[56.9 µM]; USP2a block: -1%; Eya2 inh: 0%; PI4K2A block: 5; Six1-Eya2 blk: 1

Results for COc1ccccc1/C=N/NC(=O)CSc1cc(C)nc2ccccc12 ?
RGS4 inhibitor: -6%; USP2a block: -1%; Eya2 inh: 1%; PI4K2A block: -21; CtBP-E1A inh: -4; Six1-Eya2 blk: -7

How did Nc1[nH]c(=O)nc(Nc2ccccc2)c1N=O do in these assays?
RGS4 inhibitor: 14%; PI4K2A block: -3; CtBP-E1A inh: -66*; Six1-Eya2 blk: inconclusive

What do the screens show for `O=C(CCCn1c(=O)c2cccn2c2ccccc21)Nc1cc(C(F)(F)F)ccc1Cl`?
RGS4 inhibitor: -2%; PI4K2A block: 1

What do the screens show for `O=[N+]([O-])c1cc(/C=N/N/C(=N/c2ccccn2)c2ccccn2)ccc1O`?
RGS4 inhibitor: -6%; USP2a block: 0%; Eya2 inh: 3%; PI4K2A block: -7; CtBP-E1A inh: inconclusive; Six1-Eya2 blk: -86*

How did CCCC(=O)NC(c1ccco1)c1cc([N+](=O)[O-])c2cccnc2c1O (stereo unspecified) do in these assays?
RGS4 inhibitor: -7%; USP2a block: -2%; Eya2 inh: 5%; PI4K2A block: -12; Six1-Eya2 blk: -92*

Results for CN(C)c1ccc(/C=C/C=C2/SC(=S)N(c3ccccc3)C2=O)cc1 ?
RGS4 inhibitor: -66%; USP2a block: 4%; Eya2 inh: -2%; PI4K2A block: -22; CtBP-E1A inh: -66*; Six1-Eya2 blk: -69*

How did CN1CCN(CCC(=O)N/N=C/c2cc([N+](=O)[O-])ccc2O)CC1 do in these assays?
RGS4 inhibitor: -9%; USP2a block: inconclusive; Eya2 inh: -1%; PI4K2A block: -2; CtBP-E1A inh: -77*; Six1-Eya2 blk: -87*

How did O=C1c2ccccc2-c2onc3c(N4CCN(CCO)CC4)cc(N4CCN(C(=O)c5ccco5)CC4)c1c23 do in these assays?
RGS4 inhibitor: inconclusive; USP2a block: 15%; Eya2 inh: 20%; PI4K2A block: inconclusive; CtBP-E1A inh: -75*; Six1-Eya2 blk: inconclusive

What do the screens show for `Cc1nc(C2COc3ccccc3O2)sc1C(=O)O` (stereo unspecified)?
RGS4 inhibitor: -19%; USP2a block: -1%; Eya2 inh: inconclusive; PI4K2A block: -63*; CtBP-E1A inh: 8; Six1-Eya2 blk: -1

How did COc1ccc(S(=O)(=O)n2nc(OC(=O)c3c(-c4ccccc4Cl)noc3C)cc2N)cc1 do in these assays?
RGS4 inhibitor: -6%; USP2a block: -16%; Eya2 inh: -4%; PI4K2A block: 12; CtBP-E1A inh: inconclusive; Six1-Eya2 blk: -72*

Results for CCN(CC)CCCNc1ccc2ncn3c4ccc(O)cc4c(=O)c1c23 ?
RGS4 inhibitor: inconclusive; PI4K2A block: -50*; CtBP-E1A inh: 1; Six1-Eya2 blk: inconclusive

What do the screens show for `c1ccc2sc(-c3ccc4c(c3)OCO4)nc2c1`?
RGS4 inhibitor: 19%; USP2a block: -1%; Eya2 inh: -10%; PI4K2A block: -68*; CtBP-E1A inh: 28; Six1-Eya2 blk: 42

Results for CC(C)NC(=S)N=Nc1c(O)[nH]c2ccc([N+](=O)[O-])cc12 ?
RGS4 inhibitor: -27%; USP2a block: -1%; Eya2 inh: -1%; PI4K2A block: -6; CtBP-E1A inh: 22; Six1-Eya2 blk: -68*

How did CCc1ccc2c(F)cccc2n1 do in these assays?
PI4K2A block: 0; CtBP-E1A inh: 7; Six1-Eya2 blk: 5

Results for O=C(N/N=C/c1ccccc1)c1cc[n+]([O-])cc1 ?
RGS4 inhibitor: -1%; USP2a block: 1%; Eya2 inh: 5%; PI4K2A block: -2; CtBP-E1A inh: 2; Six1-Eya2 blk: 6

Results for CCc1cccc2c(CCO)c[nH]c12 ?
PI4K2A block: -1

Results for CCOC(=O)CNC(=O)C1CCCN(c2ncccn2)C1 (stereo unspecified) ?
RGS4 inhibitor: 0%; USP2a block: 1%; Eya2 inh: -32%; PI4K2A block: -10; CtBP-E1A inh: inconclusive; Six1-Eya2 blk: -83*

Results for Cc1cc(C(=O)OCC(=O)c2cccc([N+](=O)[O-])c2)c2cccc(C)c2n1 ?
RGS4 inhibitor: 29%; USP2a block: 11µM*; Eya2 inh: inconclusive; PI4K2A block: -6; CtBP-E1A inh: 9; Six1-Eya2 blk: -3

Results for O=C(Nc1ccccc1)C(=O)Nc1ccccn1 ?
RGS4 inhibitor: 7%; USP2a block: 2%; Eya2 inh: 0%; PI4K2A block: -22; CtBP-E1A inh: 8; Six1-Eya2 blk: 2

How did COC(=O)C(N)Cc1ccc(O)c(O)c1 (stereo unspecified) do in these assays?
RGS4 inhibitor: 45%; USP2a block: 2%; Eya2 inh: 3%; PI4K2A block: 2; CtBP-E1A inh: -3; Six1-Eya2 blk: 3

How did O=C(Nc1nc(-c2ccccn2)cs1)c1cc(Cl)ccc1[N+](=O)[O-] do in these assays?
RGS4 inhibitor: inconclusive; USP2a block: 0%; Eya2 inh: 8%; PI4K2A block: 0; CtBP-E1A inh: inconclusive; Six1-Eya2 blk: -91*

Results for COc1cc(Br)cc(/C=N/N(CCO)C2=NS(=O)(=O)c3ccccc32)c1OC ?
RGS4 inhibitor: 5%; USP2a block: 2%; Eya2 inh: 2%; PI4K2A block: 0; CtBP-E1A inh: inconclusive; Six1-Eya2 blk: -30

What do the screens show for `Cc1cccc[n+]1CC(=O)/C=C1\N(C)c2ccccc2C1(C)C`?
RGS4 inhibitor: 3%; USP2a block: 2%; Eya2 inh: 7%; PI4K2A block: -3; CtBP-E1A inh: 1; Six1-Eya2 blk: 1

Results for COc1ccc(-c2noc(N3CCN(c4ccc(C)cc4)C(C)C3)n2)cc1OC (stereo unspecified) ?
RGS4 inhibitor: -1%; PI4K2A block: 0

How did Cc1c(NC(=S)N/N=C/c2cc([N+](=O)[O-])ccc2O)c(=O)n(-c2ccccc2)n1C do in these assays?
RGS4 inhibitor: -14%; USP2a block: 0%; Eya2 inh: -13%; PI4K2A block: -10; Six1-Eya2 blk: -88*

What do the screens show for `COc1ccc(Nc2ccc(S(=O)(=O)N3CCCCCC3)cc2[N+](=O)[O-])cc1`?
RGS4 inhibitor: -6%; USP2a block: 4%; Eya2 inh: -8%; PI4K2A block: -4; CtBP-E1A inh: -66*; Six1-Eya2 blk: inconclusive

What do the screens show for `Cc1ccsc1C=Nc1ccc(O)cc1`?
RGS4 inhibitor: -42%; USP2a block: -1%; Eya2 inh: 2%; PI4K2A block: -59*; CtBP-E1A inh: inconclusive; Six1-Eya2 blk: inconclusive

Compound activity: PubChem BioAssay, National Center for Advancing Translational Sciences (NCATS)
